Reference: PubChem BioAssay (NCI)
About 83,000 compounds went through this panel and 20% of them were active in at least one assay; those are over-represented in the sample as a whole.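 Activity criterion: percent growth below 10, measured after cells in 96-well plates were exposed to a single compound concentration for 48 hours.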 A number with no mark means an inactive call. Activity calls are given as the source filed them.

test system: HL-60(TB) leukemia; assay: NCI-60 one-dose screen, 48 h (100 = growth as untreated, 0 = no growth, -100 = all killed); settings: 10 µM unless noted

Row | SMILES | growth
1 | COc1ccc2sc(N(Cc3cccnc3)C(=O)c3ccc(C#N)cc3)nc2c1 | 63.4%
2 | C=CCN1C(=O)c2cccc3c(N4CCOCC4)ccc(c23)C1=O | -5.15% (active)
3 | COc1ccc(/C=C/C(=O)/C=C/c2cc3ccc(Cl)cc3[nH]c2=O)cc1 | 71%
4 | C=C1C(=O)O[C@H]2[C@H]1CC/C(COC(=O)CCCc1c[nH]c3ccccc13)=C\CC[C@@]1(C)O[C@@H]21 | 2.97% (active)
5 | CCOC(=O)c1ccc(NC(=O)Nc2nccs2)cc1 | -50.1% (active)
6 | Cc1c(NCc2nnc3n(Cc4ccccc4)c(=O)c4c5c(sc4n23)CCCC5)c(=O)n(-c2ccccc2)n1C | 80%
7 | O=[N+]([O-])c1cccc(C2c3ccccc3Oc3ccccc32)c1 | 99%
8 | CCCCC(CC)COC(C)=O (stereo not given) | 100%
9 | CCN1C(=O)N(CC)C2Nn3c(s/c(=C4\C(=O)Nc5ccccc54)c3=O)=NC21 (stereo not given) | 27.8%
10 | Brc1ccc([I+]c2ccc(Br)cc2)cc1 | -25.6% (active)
11 | O=C(CSc1nnc(-c2ccc(Cl)cc2)o1)Nc1ccc(C(=O)/C=C/c2ccc(Cl)cc2)cc1 | 84.4%
12 | CCOc1cccc(/C=N/NC(=O)c2ccccc2Nc2ccnc(C(F)(F)F)c2)c1O | -4.47% (active)
13 | CC1CCCCC[N+]12CCCC2 (stereo not given) | 102%
14 | CC1(C)NCCC[C@]2(C)[C@H]3CC=C4[C@@H]5C[C@@](C)(CO)CC[C@]5(C)CC[C@@]4(C)[C@]3(C)CC[C@@H]12 | 66.3%
15 | OCCNc1nc(NCCO)nc(Nc2ccc(C3=NN(c4cc(Cl)cc(Cl)c4)C(c4ccc(C(F)(F)F)cc4)C3)cc2)n1 (stereo not given) | 16.7%
16 | COc1ccc(S(=O)(=O)N2CCN(c3cc4c(cc3F)c(=O)c(C(=O)O)cn4C3CC3)CC2)c(OC)c1 | 87.1%
17 | Cc1ccc2c(c1)nc(C)n2-c1ncnc2c1CC(C)c1cc(O)ccc1N2C (stereo not given) | -5.44% (active)
18 | COc1ccc(-c2nc(SCCC(C)C)nc(N/N=C\c3cccc([N+](=O)[O-])c3)c2C#N)cc1 | 97%
19 | COc1ccc(C(=O)C(C#N)c2cc(OC)c(OC)c(OC)c2)cc1 (stereo not given) | 96%
20 | C[C@H]1C(=O)N2c3ccccc3[C@@]3(O)C[C@@H](n4cnc5ccccc5c4=O)C(=O)N1[C@@H]23 | 64.6%

Row | SMILES | growth
21 | COc1ccc(/C=C/C(=O)c2cc3c(N)c(C(=O)Nc4ccccc4C)sc3nc2C)cc1 | 10.7%
22 | COc1ccc(C2CC(c3ccc4ccccc4c3)=NN2c2nc(O)c(C3=c4cc(OC)ccc4=NC3=O)s2)cc1 (stereo not given) | 36.2%
23 | CC(C)CCOC(=O)c1ccccc1 | 101%
24 | COc1ccc(C(c2cc(OC)c(OC)c(OC)c2)N2CCN(Cc3ccccc3)CC2)cc1 (stereo not given) | 23%
25 | c1ccc(-c2nnc(-c3ccccn3)s2)nc1 | 95.8%
26 | CC(=O)OCC1OC(n2cnc3c(=S)nc(N)[nH]c32)C(OC(C)=O)C1OC(C)=O (stereo not given) | 81.2%
27 | Cn1c([N+](=O)[O-])cnc1C=C1C(=O)c2ccccc2C1=O | 4.69% (active)
28 | O=C(CSc1nnc2sc(Nc3cccc(Cl)c3)nn12)c1ccc(F)cc1 | 82.7%
29 | Cc1nn(-c2ccccc2)c2c1N=c1s/c(=C\c3ccc(C(F)(F)F)cc3)c(=O)n1CN2 | 91.2%
30 | CCOC(=O)c1sc(/N=C2\NC(=O)/C(=C/c3ccc(N4CCN(C)CC4)cc3)S2)nc1C | 100%
31 | CCN(CC)CCOc1ccc2ccc(=O)oc2c1 | 3.42% (active)
32 | COc1cc(-c2csc(NC(=O)c3ccc(N4CCOCC4)c(C(F)(F)F)c3)n2)cc(OC)c1OC | 15.6%
33 | COc1ncc(-c2ccc3nccc(C#CCN4CCN(S(C)(=O)=O)CC4)c3c2)cc1NS(=O)(=O)c1ccc(F)cc1F | -18.6% (active)
34 | O=C1c2ccc3c4c(ccc(c24)C(=O)N1CCCNCc1ccccc1)C(=O)N(CCCNCc1ccccc1)C3=O | -71.3% (active)
35 | CCOc1ccc(C2N(c3cc(OC)c(OC)c(OC)c3)C(=O)C2(F)F)cc1 (stereo not given) | -16% (active)
36 | Cc1occc1-c1nnc(SCC(=O)c2ccc(NC(=O)CC(C)C)cc2)o1 | 98.3%
37 | CCN1C(=S)N(CC)C2C1NC(=S)N2/N=C/C=C/c1ccccc1 (stereo not given) | -22.2% (active)
38 | O=[N+]([O-])c1ccc2c(c1)Cc1cc(I)ccc1-2 | 92.8%
39 | COc1cccc(Sc2ccc([N+](=O)[O-])c3no[n+]([O-])c23)c1 | 2.91% (active)
40 | N#C/C(=C\c1ccc(-c2ccccc2)o1)c1nc(-c2ccco2)cs1 | 99.3%
